Data on 39 compounds can be found in PubChem BioAssay.

A number with no mark means an inactive call. This is one part of the list. Active and inactive are the calls of the source. Cut-off read from the data, not from the text of the source, unless noted: active = inhibition above about 23%; inactive = the rest.

In the first assay the test system is transactivating tegument protein VP16 (Human herpesvirus 1). In words: compounds suppressing VP16-driven luciferase signal – cell-based, luminescence, single concentration, counter-screen for SRC2 inhibitor project (AID 652007; in the data active = inhibition above about 36%). As to conditions: cell-based VP16 transactivation luciferase reporter, at 8.9 µM, hits give high values.
For the compound `CN1OC[C@@H]2CN(S(=O)(=O)c3cccc(C(F)(F)F)c3)[C@H](c3ccc(-c4cc5ccccc5o4)cc3)C[C@@H]21`, the inhibition is 3.18%.

Regarding `C[C@H]1CCC/C=C/C(=O)c2c(O)cc(O)cc2CC(=O)O1`, the inhibition is 41.5% (active).

As for `CN(C)S(=O)(=O)c1cccc(NC(=O)COC(=O)C2(c3ccccc3F)CCCC2)c1`, the inhibition was -4.31%.

Take `CC[C@@H](C)[C@H](NC(=O)CCc1c(C)c2cc3c4c(oc3c(C)c2oc1=O)CCCC4)C(=O)O`: the inhibition was 40.8% (active). As for `COc1ccc(OC)c(NC(=O)c2cc(-c3cc(F)ccc3OCC3CCCO3)n[nH]2)c1` (stereo not drawn), the inhibition is 1.64%. On the same count and under the same terms, the same measure for `O=C(c1c(F)cccc1F)N1CCN(S(=O)(=O)c2ccc3c(c2)OCCO3)CC1`: -6.59%; for `Cc1ccc(-c2nc(CSCC(=O)NC3CCN(Cc4ccccc4)CC3)c(C)o2)cc1`: 11%. On the same count and under the same terms, the same measure for `COc1ccc(/C=C2/SC(=O)N(CCCCCC(=O)Nc3ccccc3C(=O)O)C2=S)cc1`: 53.8% (active); for `O=C1NC[C@@H](Cc2ccc(O)cc2)N(CCc2cccc(F)c2)C1=O`: -20.2%.

Another assay deals with Nuclear receptor coactivator 2 (Homo sapiens) (UniProt Q15596). In words: inhibition of GAL4-SRC2 driven luciferase expression – cell-based, luminescence, HEK293, triplicate, confirmation (AID 652008;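 active = mean inhibition above 46.5%, the solvent-only control mean plus 3 SD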;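 note: 0% = DMSO-treated cells and 100% = Gossypol at 36 µM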). As to conditions: HEK293 GAL4-SRC2 luciferase reporter, at 8.9 µM, hits give high values.
Nuclear receptor coactivator 2 (Homo sapiens), sequence (Q15596 whole entry, looked up, the tested form may be a part): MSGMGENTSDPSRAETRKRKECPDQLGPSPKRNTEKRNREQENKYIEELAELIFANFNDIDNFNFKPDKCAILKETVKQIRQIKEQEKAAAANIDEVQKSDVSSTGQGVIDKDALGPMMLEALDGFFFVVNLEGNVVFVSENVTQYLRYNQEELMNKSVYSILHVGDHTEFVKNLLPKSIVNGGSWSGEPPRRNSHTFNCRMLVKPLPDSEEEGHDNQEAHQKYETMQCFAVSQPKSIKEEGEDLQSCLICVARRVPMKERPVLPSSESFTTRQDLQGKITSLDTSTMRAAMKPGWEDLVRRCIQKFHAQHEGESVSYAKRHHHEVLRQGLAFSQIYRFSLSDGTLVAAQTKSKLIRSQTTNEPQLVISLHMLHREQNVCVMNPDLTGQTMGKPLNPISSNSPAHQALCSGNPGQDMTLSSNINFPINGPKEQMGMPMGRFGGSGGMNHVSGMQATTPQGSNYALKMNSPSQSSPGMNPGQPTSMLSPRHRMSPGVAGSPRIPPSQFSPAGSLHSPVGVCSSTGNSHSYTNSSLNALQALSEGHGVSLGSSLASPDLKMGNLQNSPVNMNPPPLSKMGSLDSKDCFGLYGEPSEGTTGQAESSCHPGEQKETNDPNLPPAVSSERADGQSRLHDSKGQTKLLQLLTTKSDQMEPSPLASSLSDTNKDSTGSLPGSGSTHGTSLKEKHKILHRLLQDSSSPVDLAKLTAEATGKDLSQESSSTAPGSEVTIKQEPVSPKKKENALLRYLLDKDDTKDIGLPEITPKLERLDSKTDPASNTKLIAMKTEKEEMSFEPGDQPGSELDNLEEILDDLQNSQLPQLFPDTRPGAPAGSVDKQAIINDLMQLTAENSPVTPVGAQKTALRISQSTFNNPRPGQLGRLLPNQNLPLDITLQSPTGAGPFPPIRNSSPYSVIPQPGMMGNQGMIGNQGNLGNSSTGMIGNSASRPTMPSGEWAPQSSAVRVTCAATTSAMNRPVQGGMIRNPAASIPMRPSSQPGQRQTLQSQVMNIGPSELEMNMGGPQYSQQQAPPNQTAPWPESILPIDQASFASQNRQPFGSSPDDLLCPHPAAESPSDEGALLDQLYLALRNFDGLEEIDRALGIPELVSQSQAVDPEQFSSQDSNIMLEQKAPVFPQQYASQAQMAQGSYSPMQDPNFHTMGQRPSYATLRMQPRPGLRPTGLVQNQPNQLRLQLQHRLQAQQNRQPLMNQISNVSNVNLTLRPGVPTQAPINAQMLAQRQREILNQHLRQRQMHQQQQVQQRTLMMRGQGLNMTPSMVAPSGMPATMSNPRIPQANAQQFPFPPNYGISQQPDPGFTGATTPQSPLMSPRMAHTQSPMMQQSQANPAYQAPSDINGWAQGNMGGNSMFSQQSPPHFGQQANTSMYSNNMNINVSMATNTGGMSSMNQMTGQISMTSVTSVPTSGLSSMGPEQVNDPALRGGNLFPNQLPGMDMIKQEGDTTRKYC
Regarding `CN1OC[C@@H]2CN(S(=O)(=O)c3cccc(C(F)(F)F)c3)[C@H](c3ccc(-c4cc5ccccc5o4)cc3)C[C@@H]21`, the inhibition was 46.3%. In the case of `C[C@H]1CCC/C=C/C(=O)c2c(O)cc(O)cc2CC(=O)O1`, the inhibition is 55.5% (active).

On to `CN(C)S(=O)(=O)c1cccc(NC(=O)COC(=O)C2(c3ccccc3F)CCCC2)c1`, for which the inhibition was 0.58%.

For the compound `CC[C@@H](C)[C@H](NC(=O)CCc1c(C)c2cc3c4c(oc3c(C)c2oc1=O)CCCC4)C(=O)O`, the inhibition is 59.5% (active). Same read-out and setting: the figure for `COc1ccc(OC)c(NC(=O)c2cc(-c3cc(F)ccc3OCC3CCCO3)n[nH]2)c1` (stereo not drawn) is -1.6%; for `O=C(c1c(F)cccc1F)N1CCN(S(=O)(=O)c2ccc3c(c2)OCCO3)CC1` it is 23.6%; for `Cc1ccc(-c2nc(CSCC(=O)NC3CCN(Cc4ccccc4)CC3)c(C)o2)cc1` it is 33.9%. Turning to `COc1ccc(/C=C2/SC(=O)N(CCCCCC(=O)Nc3ccccc3C(=O)O)C2=S)cc1`, the inhibition was 63.9% (active). Same read-out and setting: the same measure for `O=C1NC[C@@H](Cc2ccc(O)cc2)N(CCc2cccc(F)c2)C1=O`: -26.9%.

Tested on in another assay: not listed separately
In words: BSA probe fluorescence interference – biochemical, TAMRA-labeled BSA, counter-screen for TCR-CD3 interaction inhibitor project (AID 652035).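 Note: 0% = buffer low control and 100% = reference high control.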 As to conditions: TAMRA-labeled BSA probe fluorescence counterscreen; at 9.4 µM; hits give high values.
For `CN1CCN(/N=C/c2ccc(C#N)cc2)CC1`, the inhibition was 1.63%.

Turning to `CCOc1ccc(-n2c(O)c(/C=N/Nc3nnc(C)c(=O)[nH]3)c3ccccc3c2=O)cc1`, the inhibition is -21.4%. On the same count and under the same terms, the figure for `CNS(=O)(=O)c1ccc2c(c1)[nH]c(=S)n2C` is 10.3%; for `Cc1ccc(O)c(/C=N/NC(=O)COc2ccc3c(C)cc(=O)oc3c2)c1` it is -10.9%; for `COc1ccccc1C(=O)NNC(=O)c1ccc(NC(=O)c2ccccc2)cc1` it is -8.35%. On the same count and under the same terms, the figure for `O=C(Nc1cccc(-c2nc3ccccc3[nH]2)c1)c1ccc(C(=O)Nc2cccc(-c3nc4ccccc4[nH]3)c2)cc1` is 9.76%. As to `Cc1ccc(-c2nn(-c3ccccc3)cc2/C=C/C(=O)Nc2cccc(S(N)(=O)=O)c2)cc1`, the inhibition is 26.6% (active).

With `COc1ccccc1C(=O)NNC(=O)CCN1C(=O)/C(=C\c2ccccc2)SC1=S`, the inhibition is -8.51%.

As to `CCOCC(=O)NCc1ccc2c(c1)cc(C)n2C`, the inhibition is 6.46%.

`COc1ccc(Br)cc1C(=O)NC(=S)Nc1cc(-c2nc3ccccc3[nH]2)ccc1C`: the inhibition is 17.9%. The same measure, in the same setting: the figure for `COc1ccc(NS(=O)(=O)c2cc(NC(=O)/C=C/c3cc(OC)c(OC)c(OC)c3)ccc2N2CCCCC2)cc1` is 11%.

With `COc1cc(C(=O)NCC2(c3ccccc3)CCCC2)ccc1OC(C)C`, the inhibition is 1.07%. Turning to `COc1ccc(/C(=N\O)c2nccc3cc(OC)c(OC)cc23)cc1OC`, the inhibition was -7.63%. On the same count and under the same terms, the figure for `Cc1cc(C(=O)CCC(=O)NNC(=O)c2ccccc2O)c(C)s1` is -14.4%; for `COc1ccc(CC(=O)N/N=C/c2cc([N+](=O)[O-])cc(Br)c2O)cc1` it is -11.9%. On the same count and under the same terms, the figure for `O=C(N/N=C/c1ccco1)c1ccc(C(=O)N/N=C/c2ccco2)o1` is -19.7%; for `CCN(C(=O)Nc1cccc2ccccc12)c1ccccc1` it is 2.01%; for `O=C1C(Cc2ccc(O)cc2)NC(=S)N1Cc1ccccc1` (stereo not drawn) it is -2.95%. Turning to `COc1ccc(-c2c(-c3cc(OC)cc(OC)c3)n(C)c3ccc(-c4ccn[nH]4)cc23)cc1`, the inhibition was 1.44%. For `COc1ccc(C(=O)NNc2cc(C)nc(NNC(=O)c3ccc(OC)cc3)n2)cc1`, the inhibition is -5.67%. Consider `COCCCNC(=S)NNC(=O)C(O)(c1ccccc1)c1ccccc1`, for which the inhibition was -0.41%. Same read-out and setting: the figure for `O=C(N/N=C/c1cc([N+](=O)[O-])ccc1O)/C(=C\c1cccs1)NC(=O)c1ccccc1` is -11.3%; for `Cc1cc2nc3c(=O)[nH]c(=O)nc-3n(C[C@H](O)[C@H](O)[C@H](O)CO)c2cc1C` it is 50.4% (active). Still for that read-out and setting: the same measure for `CNC(=S)NNC(=O)c1cccn(Cc2ccccc2)c1=O`: 4.48%; for `O=c1c2ccccc2c(-c2ccccc2)nn1-c1ccccn1`: -1.19%.

For `Cc1ccc(C(=O)NCC(=O)O)cc1S(=O)(=O)N1CCCCC1`, the inhibition was 2.01%. Still for that read-out and setting: the same measure for `C=CCn1c(=O)c(C(=O)Nc2ncccc2O)c(O)c2ccccc21`: -7.93%. `COc1ccc(C(=O)NC(=S)NNC(=O)CCc2ccccc2)cc1`: the inhibition was 4.22%. Same read-out and setting: the same measure for `Oc1ccc(N=Cc2c(O)ccc3ccccc23)cc1`: -3.16%; for `Cc1ncc(CO)c(/C=N/NC(=O)c2cccc(S(=O)(=O)N3CCCC3)c2)c1O`: -12.6%.
